Laboratory results as given in article PMC4336329 (PLoS ONE, 2015).
In all, about 310,000 compounds went through this assay and about 14,000 (4.5%) showed an effect of 50% or more. The effect is printed as a negative number. Only a selection was taken, and strong results are over-represented in it overall.

Target: human ether-à-go-go-related gene (hERG) potassium channel (human, UniProt Q12809)
Test: primary screen, population patch clamp on CHO cells stably expressing hERG; higher = less effect of the substance
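Also: peak tail current of the secondary pulse compared with the same well before compound.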

human ether-à-go-go-related gene (hERG) potassium channel, sequence (Q12809 whole entry, looked up): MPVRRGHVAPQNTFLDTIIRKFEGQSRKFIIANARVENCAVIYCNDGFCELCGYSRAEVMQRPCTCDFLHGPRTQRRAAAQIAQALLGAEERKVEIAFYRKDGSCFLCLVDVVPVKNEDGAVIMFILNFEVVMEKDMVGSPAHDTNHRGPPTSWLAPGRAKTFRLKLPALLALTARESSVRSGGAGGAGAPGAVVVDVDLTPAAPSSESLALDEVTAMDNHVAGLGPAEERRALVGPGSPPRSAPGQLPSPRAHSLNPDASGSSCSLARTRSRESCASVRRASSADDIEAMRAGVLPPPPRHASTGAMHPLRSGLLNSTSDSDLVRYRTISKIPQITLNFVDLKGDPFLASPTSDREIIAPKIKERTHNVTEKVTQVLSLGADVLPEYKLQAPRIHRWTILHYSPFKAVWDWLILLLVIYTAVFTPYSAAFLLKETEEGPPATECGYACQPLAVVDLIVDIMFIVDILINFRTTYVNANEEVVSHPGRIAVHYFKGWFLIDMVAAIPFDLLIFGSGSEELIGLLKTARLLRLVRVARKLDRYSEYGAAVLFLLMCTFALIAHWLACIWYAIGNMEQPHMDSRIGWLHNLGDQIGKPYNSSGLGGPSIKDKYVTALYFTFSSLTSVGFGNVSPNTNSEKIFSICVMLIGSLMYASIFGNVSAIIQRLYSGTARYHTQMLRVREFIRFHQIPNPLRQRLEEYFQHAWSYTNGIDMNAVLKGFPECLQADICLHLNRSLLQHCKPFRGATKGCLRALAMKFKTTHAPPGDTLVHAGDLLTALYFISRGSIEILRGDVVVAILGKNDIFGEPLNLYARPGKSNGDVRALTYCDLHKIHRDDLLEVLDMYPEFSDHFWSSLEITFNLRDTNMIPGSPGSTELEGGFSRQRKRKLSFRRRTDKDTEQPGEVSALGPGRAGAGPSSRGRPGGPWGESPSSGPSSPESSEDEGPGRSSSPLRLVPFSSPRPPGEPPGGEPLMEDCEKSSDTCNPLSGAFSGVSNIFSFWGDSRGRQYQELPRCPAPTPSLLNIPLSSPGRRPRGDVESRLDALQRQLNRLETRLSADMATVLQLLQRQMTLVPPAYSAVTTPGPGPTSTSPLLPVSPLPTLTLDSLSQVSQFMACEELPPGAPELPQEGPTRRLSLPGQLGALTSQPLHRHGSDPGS

| SMILES | hERG current change (%, negative = inhibition) at 10uM |
| --- | --- |
| COc1cccc(N2CCN(C(=O)c3cc4c(=O)n(Cc5ccccc5)ccc4nc3C)CC2)c1 | -49.8% |
| C=CCOC(=O)C1=C[C@H](c2cn(C(C)=O)c3ccccc23)C[C@H](OCCCCO)O1 | -38.7% |
| O=C(NCCC(=O)N(Cc1ccco1)Cc1cccs1)c1ccc(Br)cc1 | -58.7% |
| CCc1ccc(OCC(=O)Nc2cc(S(=O)(=O)CC)ccc2O)cc1 | -0.287% |
| CCCCc1ccc(N=N/C(C(=O)Nc2ccc(NC(C)=O)cc2OC)=C(/C)O)cc1 | -50.2% |
| COc1ccc(CN(C)CC(=O)Nc2ccc(N3CCOCC3)cc2)cc1OC | -7.84% |
| COc1ccc(CN(C)C(=O)CNC(=O)CNC(=O)c2ccc(Cl)cc2Cl)cc1F | -43.5% |
| Clc1ccc(-c2c[n+]3c(n2-c2ccccc2)SCC3)cc1.[Cl-] | -62.7% |
| CCNC(=O)c1ccccc1NC(=O)c1cccc(S(=O)(=O)N2CCOCC2)c1 | -71.5% |
| Cc1cc(C)nc(SCc2nnc(SCC(N)=O)n2Cc2ccco2)n1 | -7.19% |
| CCOC(=O)C1(Cc2ccccc2)CCCN(Cc2ccccn2)C1 (centres unmarked) | -20.7% |
| Cl.OCCNc1nc(Nc2ccccc2)nc2ccccc12 | -35% |
| Cl.O=C(OC[C@@H]1CCCN2CCCC[C@H]12)c1cc2ccccc2oc1=O | -50.1% |
| CC(C)(C)NC(=O)NC(=O)CN1CCN(c2ncc(C(F)(F)F)cc2Cl)CC1 | -13.3% |
| O=C(NCC(c1ccco1)N1CCCC1)c1ccc(Cl)c(S(=O)(=O)N2CCc3ccccc32)c1 (centres unmarked) | -51% |
| CC(=O)Cc1c(C(=O)O)c(C)nn1-c1ccccc1 | 21.5% |
| COc1cc(/C=N/Nc2nc(N3CCCC3)nc(N3CCCC3)n2)ccc1O | -37.7% |
| COc1ccc(C2c3c(oc4ccccc4c3=O)C(=O)N2CCCN2CCOCC2)cc1 (centres unmarked) | -7.15% |
| Cc1cc(C)cc(NC(=O)CCCN2C(=O)C(c3ccccc3)Oc3cccnc32)c1 (centres unmarked) | -1.03% |

| SMILES | hERG current change (%, negative = inhibition) at 10uM |
| --- | --- |
| COc1cccc(C(=O)CSc2nnnn2C)c1 | 4.88% |
| CCN1CCN(C(=O)c2nn(-c3ccc(OC)cc3)c(=O)c3c2c2ccccc2n3C)CC1 | -4.67% |
| CN(C)S(=O)(=O)c1cccc(C(=O)NCCNC(=O)c2cccc(S(=O)(=O)N(C)C)c2)c1 | 15.9% |
| CCOc1ccc(CCNC(=O)COC(=O)C2CCN(c3ccc(C(F)(F)F)cn3)CC2)cc1OCC | -10.9% |
| CCSc1ccc2nnc(-c3cccs3)n2n1 | -34% |
| COc1ccc(-c2[nH]ncc2CN2CCC(O)(c3ccc(Cl)cc3)CC2)cc1 | -71.8% |
| CC(=O)c1ccc(N(C(=O)CNC(=O)c2ccco2)C(C(=O)NC2CCCC2)c2ccncc2)cc1 (centres unmarked) | 20.3% |
| CCCCN(CC)Cc1ccc(CNC(=O)Nc2ccc(F)cc2)o1 | -32.1% |
| CCN1CCCC1CNc1ncnc2c1[nH]c1ccc(Cl)cc12 (centres unmarked) | -77.1% |
| CC1(C)N=C(/C=N/O)CN1O | 11.7% |
| CCn1c(SCC(=O)N/N=C/C=C\c2ccccc2[N+](=O)[O-])nnc1-c1ccccc1 | -67% |
| CC(C)(C)NC(=O)c1cnn2c1NC(c1ccc(F)cc1)CC2C(F)(F)F (centres unmarked) | 2.13% |
| Nc1nc(NCCc2ccccc2)nc(NCc2ccccc2)c1[N+](=O)[O-] | 20.4% |
| COc1cc(/C=N/NC(=O)c2ccncc2)ccc1OCc1cnc(Cl)s1 | 2.43% |
| CC(C)CCC(CCNCc1ccccn1)c1ccc2c(c1)OCO2.Cl (centres unmarked) | -75.5% |
| O=C(C1CCCC1)N1CCN=C1SCc1cccc([N+](=O)[O-])c1 | -19.3% |
| CN1CCN(C2Cc3cc(F)ccc3Sc3ccc(Cl)cc32)CC1.O=C(O)/C=C\C(=O)O (centres unmarked) | -44.8% |
| COc1ccc(CCC(=O)NNC(=O)Nc2ccc(C(C)C)cc2)cc1 | 23.8% |
| Cc1ccc(CN2CCN(Cc3ccc(O)cc3)CC2CCO)o1 (centres unmarked) | -7.85% |

| SMILES | hERG current change (%, negative = inhibition) at 10uM |
| --- | --- |
| CCN(CC)C(=O)c1c2c(nc3ccccc13)-c1ccccc1CC2 | -12.6% |
| CN1CCN(S(=O)(=O)c2ccc3c(c2)C(C)(C)C(=O)N3C)CC1 | 14.3% |
| CCCNC(=O)C(Cc1ccc(C(F)(F)F)cc1)NC(=O)c1ccc2ccccc2n1 (centres unmarked) | 14% |
| CN1C(=O)C2ON(c3ccccc3)C(c3cccs3)C2C1=O (centres unmarked) | -13.6% |
| Cc1ccc(N(C(=O)CNC(=O)c2ccco2)C(C(=O)NC2CCCCC2)c2cccnc2)c(C)c1 (centres unmarked) | -71.9% |
| Cc1nnc(NC(=O)c2cc(-c3ccco3)nc3ccccc23)s1 | 2.18% |
| CCn1c(=O)cc(SCC(=O)Nc2ccc(OC)c(OC)c2)c2ccccc21 | -4.7% |
| COc1ccc(CCNC(=O)[C@@H](NC(=O)c2ccccc2F)C(C)C)cc1OC | -9.87% |
| CC1Cc2ccccc2N1C(=O)CSc1nnc2n1C(C)(C)Cc1ccccc1-2 (centres unmarked) | -3.06% |
| CC(=O)N1CCN(CC(=O)Nc2ccc(C#N)c(Cl)c2)CC1 | -71.7% |
| CCn1c(CCC(=O)N(C)CC(=O)Nc2cccc(F)c2)nc2cc(S(=O)(=O)N(C)C)ccc21 | -19.3% |
| CC1CN(C(=O)CN2C(=O)c3ccccc3C2=O)CC(C)O1 (centres unmarked) | 6.42% |
| CN(C(=O)Nc1ccccc1)C1CCCCC1 | 10.2% |
| COc1ccc(-c2cc(=O)oc3c(C)c(OC(C)C(=O)Nc4ccc(CN5CCOCC5)cc4)ccc23)cc1 (centres unmarked) | -5.78% |
| CC(=O)n1cc([C@@H]2C=C(C(=O)O)O[C@H](OCc3ccc(CO)cc3)C2)c2ccccc21 | 0.587% |
| CCCCN(C)C(=O)c1oc2ccc(S(=O)(=O)N3CCCCCC3)cc2c1C | -15.9% |
| Cc1nc2c(C)cccc2cc1C(=O)N/N=C/c1ccc(N(C)C)cc1 | -9.49% |
| CCCCNC(=S)N(C)/N=C/c1ccc(OCc2ccc(C(=O)OC)cc2)c(OC)c1 | 11.8% |
